Laboratory results: the supplement of paper PMC6555819

Tests used:
Test in all cases: PBM binding z-score (relative to random genomic background probes); higher = stronger binding; sequences stand for … in GC…GCGATTGACAGCGTAGAATGAAGG
[1] = tested on: PPARg:RXRa DBDmut IVT, anti-RXR (DBD mutation: RXRa K156A/R161A, NR concentration 270 nM, RXRa partner concentration 90 nM)
In short: (§1)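 Each nuclear receptor dimer, without ligand, was incubated for 1 h on custom Agilent 4×180K protein-binding microarrays. Binding was detected with antibodies against each partner (one per run), and scanned fluorescence was regression-normalized. The binding z-scores are referenced to random human genomic background probes.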

[2] = tested on: PPARg:RXRa IVT, anti-PPARg (NR concentration 270 nM, RXRa partner concentration 90 nM)
In short: as §1

[3] = tested on: PPARg DBDmut:RXRa IVT, anti-PPARg (DBD mutation: PPARg1 K132A/R137A, NR concentration 270 nM, RXRa partner concentration 90 nM)
In short: as §1

[4] = tested on: PPARg DBDmut IVT, anti-PPARg (DBD mutation: PPARg1 K132A/R137A, NR concentration 270 nM)
In short: as §1

[5] = tested on: PPARg homodimer (NR concentration 180 nM)
In short: as §1

[6] = tested on: PXR:RXRa (NR concentration 270 nM, RXRa partner concentration 90 nM)
In short: as §1

[7] = tested on: PXR homodimer (NR concentration 270 nM)
In short: as §1

[8] = tested on: RARa:RXR (NR concentration 270 nM, RXRa partner concentration 90 nM)
In short: as §1

[9] = tested on: RARa homodimer (NR concentration 270 nM)
In short: as §1

[10] = tested on: RARb:RXRa (NR concentration 270 nM, RXRa partner concentration 90 nM)
In short: as §1

Row | Sequence | PBM binding z-score [1] | PBM binding z-score [2] | PBM binding z-score [3] | PBM binding z-score [4] | PBM binding z-score [5] | PBM binding z-score [6] | PBM binding z-score [7] | PBM binding z-score [8] | PBM binding z-score [9] | PBM binding z-score [10]
1 | TCGCGGAGGACACGAAGGTCAGAGCTTTCCAGAG | 0.6 | 0.577 | -0.818 | -2.01 | 1.37 | 1.83 | 0.425 | 1.74 | 0.1 | 3.26
2 | TGAATGACGTTATAAGATCAGGGAACGTTGCAAA | -1.22 | -0.257 | 1.11 | 0.502 | 0.0586 | -0.0188 | -0.13 | 0.166 | 0.18 | -0.286
3 | CAAACTAGCTCAAAGGTCAAAGTCGAGCCAACCA | 1.24 | 4.54 | 0.599 | 0.63 | 4.6 | 5.37 | 1.71 | 6.39 | 2.49 | 4.76
4 | TATAGTTGGTCAAAGGTCACACACTCGAAATGCG | 2.28 | 6.4 | 1.87 | 3.69 | 4.52 | 6.04 | 1.29 | 6.91 | 2.66 | 5.04
5 | ATATGTAGGGTATCGGGTCATTCAGTTTGCGCAT | 6.53 | 6.58 | 2.46 | 2.33 | 2.08 | 3.66 | 7.07 | 2.95 | 0.891 | 2.09
6 | TAGCCTAGATCATTCAGGGGCCAGTATAGAAAGC | 1.21 | 1.03 | -0.343 | 0.115 | -0.77 | -0.495 | -0.234 | 0.0251 | -0.596 | 0.0871
7 | TCTAGTTGGTCACGGAGGTCACACCCGACGGGTA | 2.48 | 4.28 | 1.28 | 1.19 | 2.95 | 4.15 | 1.24 | 4.2 | 1.58 | 3.79
8 | TTACCAAGGTGAAGGTCGTTGCTCCCTCTGTAGA | 2.04 | 3.56 | -0.269 | 0.0241 | 1.17 | 1.46 | 0.225 | 1.65 | -0.269 | 2.39
9 | CCTATTAGTTAACCATAAGGGCAACCGAAGCTCG | 0.296 | 0.65 | 0.701 | 0.763 | 1.71 | 0.409 | 0.723 | 0.812 | 1.42 | 1.41
10 | CGAACTAGGTGATCCAGGACAGTGAATACATTGA | 5.95 | 5.54 | 1.12 | 0.847 | 0.425 | -0.38 | 0.369 | 0.202 | 0.271 | 0.0644
11 | CGACCAAGGTCAAAGGTCAGTGAAGAGATGACGG | 4.11 | 6.17 | 1.79 | 0.574 | 5.46 | 7.16 | 1.55 | 9.08 | 2.47 | 5.95
12 | AATACAGGGTCATCGTAGACCAGAGTACGCACAG | 3.19 | 4.37 | 1.62 | 0.874 | 2.94 | 4.27 | 0.967 | 5.09 | 1.49 | 4.3
13 | TCTTGTAGATCAATAGTGGTTAAGAAAGTGCGCT | 1.98 | 0.303 | 0.28 | 1.33 | 0.545 | 0.46 | 0.364 | 0.481 | 0.947 | 0.0691
14 | TCTAGTCGGTCACGGAGGTCACACACGACGGGTA | 4.17 | 5.71 | 2.36 | 0.492 | 3.93 | 4.93 | 2.24 | 5.02 | 1.39 | 4.56
15 | GGAACGAGGGCAAAGTTGATCGCATCTGTCGACG | 3.98 | 4.13 | -0.0459 | -0.518 | 0.458 | 0.924 | 0.152 | 1.42 | -0.502 | 2.32
16 | GCCTGTAGATCAAGGTTAAGAAAGACTAAGCTAA | 0.625 | 0.319 | -0.514 | -0.208 | -0.292 | 0.333 | -0.503 | 0.885 | -1.02 | 0.799
17 | GCACCAAGGTGAATAGGTCGTTGATGAGTAGGCG | 2.07 | 2.2 | -0.106 | -0.894 | 1.01 | 0.721 | -0.261 | 1.6 | -0.487 | 1.93
18 | TGAATGAGGTTATAAGATCAGGGAACGTTGCAAA | 1.08 | 1.54 | 0.481 | 0.281 | -0.132 | 0.601 | -0.261 | 1.25 | 0.0131 | 1
19 | CCGACCGGGGCAAAGGTTACCATACTCAGTACGA | 0.771 | 3.62 | -1.08 | -1.57 | 1.59 | 2.84 | -0.256 | 4.81 | -0.0897 | 2.66
20 | CGAACTAGGTCTGAACAGGACAGTGAAGGATGAT | 1.88 | 0.996 | -0.255 | -0.111 | -0.44 | -0.688 | -0.469 | -0.635 | -0.454 | -0.192
21 | ATGTCTAGGTAAAGTTCAGTGAAAGATCGATAGA | 1.29 | 2.46 | 1.14 | 1.13 | 1.69 | 2.12 | 1.98 | 1.13 | 1.09 | 2.84
22 | AGAACGAGCGCACGCTGAGTTGATAGCAGAGTAG | -0.589 | -0.892 | -0.82 | -1.39 | -1.63 | -0.74 | -0.523 | -0.952 | -1.05 | -1.05
23 | GGAACGATGGCATTCGAGTTGATAGCATGGCGAT | -0.377 | -0.247 | -0.636 | -0.427 | -0.633 | -0.0726 | -0.789 | -0.647 | -0.81 | -0.501
24 | TCATATAGGTAAATGCTAAGTGAAAGTCCGATCT | 4.03 | 2.11 | 0.478 | 0.946 | 0.521 | 0.632 | 0.372 | 0.974 | 0.763 | 0.453
